# Counter-ions that a name gives are not always drawn.
# Tested on: Saccharomyces cerevisiae BY4741 SeMeCo community
# Assay: z-score of subpopulation abundance vs DMSO median, subpopulation auxotrophic for HLU; higher = larger share of this subpopulation than in DMSO controls
# Conditions: 10 µM; 24 h; SM minimal medium; subpopulation (auxotrophy): HLU
# Description: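 Fluorescent four-plasmid SeMeCo (self-establishing metabolically cooperating S. cerevisiae BY4741 community; plasmids pH-mRuby2, pL-mWasabi, pU-eCFP, pM-TagRFP657) was grown 24 h in minimal SM medium with each Selleck FDA-approved drug at 10 µM in 384-well plates. Cells were fixed and imaged by high-content confocal microscopy. For each auxotrophic subpopulation (and the prototroph), a z-score gives the deviation from the DMSO vehicle-control population median.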
row,SMILES,z-score of subpopulation abundance
1,CN[C@@H]1[C@@H](O)[C@@H](O[C@@H]2[C@@H](O)[C@H](O[C@H]3O[C@H](CN)CC[C@H]3N)[C@@H](N)C[C@H]2N)OC[C@]1(C)O.CN[C@@H]1[C@@H](O)[C@@H](O[C@@H]2[C@@H](O)[C@H](O[C@H]3O[C@H]([C@@H](C)N)CC[C@H]3N)[C@@H](N)C[C@H]2N)OC[C@]1(C)O.CN[C@@H]1[C@@H](O)[C@@H](O[C@@H]2[C@@H](O)[C@H](O[C@H]3O[C@H]([C@@H](C)NC)CC[C@H]3N)[C@@H](N)C[C@H]2N)OC[C@]1(C)O [Gentamicin Sulfate],-0.42
2,C#C[C@]1(O)C=C[C@H]2[C@@H]3CCC4=CC(=O)CC[C@@H]4[C@H]3CC[C@@]21CC [Gestodene],0.11
3,NC(=O)CN1CCCC1=O [Piracetam],1.5
4,Cn1cc(C2=C(c3cn(C4CCN(Cc5ccccn5)CC4)c4ccccc34)C(=O)NC2=O)c2ccccc21,0.26
5,CN1c2ccccc2C(NCCCCCCC(=O)O)c2ccc(Cl)cc2S1(=O)=O (stereo not given) [Tianeptine sodium],-0.23
6,N[C@@H]1C[C@H]1c1ccccc1 [Tranylcypromine (2-PCPA) HCl],0.05
7,C=CC[C@]1(O)CC[C@H]2[C@@H]3CCC4=CC(=O)CCC4=C3C=C[C@@]21C [Altrenogest],0.03
8,CCOC(=O)Nc1ccc(NCc2ccc(F)cc2)cc1N [Retigabine 2HCl],-0.42
9,CCN1CC2(OC(=O)c3ccccc3NC(C)=O)CCC(OC)C34C1C(CC23)C1(O)CC(OC)C2CC4C1(O)C2OC (stereo not given) [Lappaconitine],-0.47
10,CN(C)[C@@H]1C(=O)C(C(N)=O)=C(O)[C@@]2(O)C(=O)C3=C(O)c4c(O)cccc4[C@@](C)(O)[C@H]3C[C@@H]12 [Tetracycline HCl],0.02
11,C[N+](C)(C)CCCCCCCCCC[N+](C)(C)C [Decamethonium Bromide],0
12,O=c1cccc2n1C[C@@H]1CNC[C@H]2C1 [Cytisine],-0.22
13,Oc1cccc2cccnc12 [8-Hydroxyquinoline],-0.85
14,"NCC(O)c1ccc(O)cc1 (racemic) [(+,-)-Octopamine HCl]",-0.28
15,Cc1cc(C(C#N)c2ccc(Cl)cc2)c(Cl)cc1NC(=O)c1cc(I)cc(I)c1O (stereo not given) [Closantel],0.79
16,CN(C)[C@@H]1C(=O)C(C(N)=O)=C(O)[C@@]2(O)C(=O)C3=C(O)c4c(O)cccc4[C@@](C)(O)[C@H]3[C@H](O)[C@@H]12 [Oxytetracycline (Terramycin)],0.16
17,CCN(CC)CCOC(=O)C(O)(c1ccccc1)c1ccccc1 [Benactyzine hydrochloride],0.38
18,CC1(C)SC2C(N)C(=O)N2C1C(=O)O (stereo not given) [6-Aminopenicillanic acid],-0.15
19,Cc1cc(O)ccc1Cl [Chlorocresol],-0.87
20,COc1ccc(C(CN(C)C)C2(O)CCCCC2)cc1 (stereo not given) [Venlafaxine],-0.41

row,SMILES,z-score of subpopulation abundance
1,CCN(C)C(=O)Oc1cccc([C@H](C)N(C)C)c1 [Rivastigmine Tartrate],-0.41
2,C[CH2][Hg][S]c1ccccc1C(=O)[O-].[Na+] [Thimerosal],15.9
3,CC(C)(O)C(Cl)(Cl)Cl [Chlorobutanol],0.97
4,CCN(C)C(=O)Oc1cccc([C@H](C)N(C)C)c1 [Rivastigmine],-0.24
5,CCC1=C[C@H]2CN3CCc4c([nH]c5ccccc45)[C@](C(=O)OC)(C2)[C@H]13 [Catharanthine],-0.62
6,Nc1nc(N)nc(NC2CC2)n1 [Cyromazine],0.88
7,C=C[C@H]1CN2CC[C@H]1C[C@H]2[C@H](O)c1ccnc2ccccc12 [Cinchonidine],-0.48
8,CC(=O)O[C@H]1C[C@@H]2CC[C@@H]3[C@H](CC[C@@]4(C)[C@H]3C[C@H]([N+]3(C)CCCCC3)[C@@H]4OC(C)=O)[C@@]2(C)C[C@@H]1[N+]1(C)CCCCC1 [Pancuronium dibromide],-0.5
9,C[N+]1(C)[C@@H]2C[C@@H](OC(=O)[C@H](CO)c3ccccc3)C[C@H]1[C@@H]1O[C@@H]12 [Methscopolamine],0.5
10,CC[C@@]1(O)C(=O)OCc2c1cc1n(c2=O)Cc2cc3ccccc3nc2-1 [Camptothecin],-0.42
11,CC(NC(C)(C)C)C(=O)c1cccc(Cl)c1 (stereo not given) [Amfebutamone (Bupropion) HCl],-0.82
12,C=C(C)[C@H]1Cc2c(ccc3c2O[C@@H]2COc4cc(OC)c(OC)cc4[C@@H]2C3=O)O1 [Rotenone (Barbasco)],1.77
13,C[C@@H]1O[C@@H](O[C@H]2C[C@@H](O)[C@]3(CO)[C@H]4[C@H](O)C[C@]5(C)[C@@H](C6=CC(=O)OC6)CC[C@]5(O)[C@@H]4CC[C@]3(O)C2)[C@H](O)[C@H](O)[C@H]1O [Ouabain],-1.06
14,CCOC(=O)Nc1ccc(NCc2ccc(F)cc2)cc1N [Retigabine],0.77
15,CCCCCCCCCCCCCCCC[n+]1ccccc1 [Cetylpyridinium Chloride],9.76
16,CC[C@@H](C(N)=O)N1CCCC1=O [Levetiracetam],-0.28
17,CC[C@H]1[C@@H]2C[C@H]3[C@@H]4N(C)c5ccccc5[C@]45C[C@@H]([C@@H]2[C@H]5O)N3[C@@H]1O [Ajmaline],-0.63
18,C[N+]12CCC(CC1)C(OC(=O)C(O)(c1ccccc1)c1ccccc1)C2 (stereo not given) [Clidinium Bromide],-0.31
19,CN1[C@@H]2CC[C@H]1C[C@@H](OC(=O)[C@H](CO)c1ccccc1)C2 [Hyoscyamine],0.2
20,C[C@@H]1CC[C@H]2[C@@H](C)C(=O)O[C@@H]3O[C@@]4(C)CC[C@@H]1[C@]32OO4 [Artemisinin],-0.05

# — the supplement of paper PMC8975748
